Test results taken from PubChem BioAssay AID1159580 (chemical genetic matrix, 2015).
Among all 5,500 compounds or so, about 2,000 (36%) were called active. Roughly 18% stayed inconclusive and do not appear here. Cut-off read from the data, not from the text of the source: active = normalized growth mostly below about 0.91 (no sharp cut-off); inconclusive = no clear call, values can overlap the other calls; inactive = mostly above about 0.92. Some of the results follow.

Experiment: chemical genetic growth profiling, strain panel (AID 1159580);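 note: tested at 20 µM; growth read once vehicle control cultures reached saturation at 30 °C; 1 = growth at the plate median or of vehicle wells; lower values mean less growth of the strain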
Settings: growth OD

Measured: normalized growth

O=C(CCBr)N1CCN(C(=O)CCBr)CC1
inactive: S. cerevisiae deletion strains, locus YJR066W, strain TOR1, active compounds read low 0.961 | S. cerevisiae deletion strains, locus YKL009W, strain mrt4, active compounds read low 0.993 | S. cerevisiae deletion strains, locus YKL068W, active compounds read low 1 | S. cerevisiae deletion strains, locus YKL085W, strain MDH1 (second series), active compounds read low 1.01 | S. cerevisiae deletion strains, locus YKL085W, strain MDH1, active compounds read low 1.01 | S. cerevisiae deletion strains, locus YKL160W, strain elf1, active compounds read low 1.03 | S. cerevisiae deletion strains, locus YKL190W, strain CNB1, active compounds read low 1 | S. cerevisiae deletion strains, locus YKR001C, strain vps1, active compounds read low 0.997 | S. cerevisiae deletion strains, locus YKR026C, strain gcn3, active compounds read low 1.01 | S. cerevisiae deletion strains, locus YKR091W, strain srl3, active compounds read low 1.01 | S. cerevisiae deletion strains, locus YLL001W, strain dnm1, active compounds read low 1.01 | S. cerevisiae deletion strains, locus YLL026W, active compounds read low 1.01 | S. cerevisiae deletion strains, locus YLL041C, strain sdh2, active compounds read low 1.01 | S. cerevisiae deletion strains, locus YLR027C, strain aat2, active compounds read low 1.02 | S. cerevisiae deletion strains, locus YLR039C, strain RIC1, active compounds read low 1 | S. cerevisiae deletion strains, locus YLR058C, strain SHM2, active compounds read low 1.01 | S. cerevisiae deletion strains, locus YLR102C, strain apc9, active compounds read low 0.991 | S. cerevisiae deletion strains, locus YLR113W, strain HOG1, active compounds read low 0.979 | S. cerevisiae deletion strains, locus YLR221C, strain rsa3, active compounds read low 1.01 | S. cerevisiae deletion strains, locus YLR258W, strain gsy2, active compounds read low 1.02 | S. cerevisiae deletion strains, locus YLR262C, strain YPT6 (second series), active compounds read low 1.03 | S. cerevisiae deletion strains, locus YLR262C, strain YPT6, active compounds read low 1.02 | S. cerevisiae deletion strains, locus YLR268W, strain sec22, active compounds read low 1 | S. cerevisiae deletion strains, locus YLR320W, strain mms22, active compounds read low 1.03 | S. cerevisiae deletion strains, locus YLR330W, strain CHS5, active compounds read low 1.01 | S. cerevisiae deletion strains, locus YLR342W, strain FKS1 (second series), active compounds read low 1 | S. cerevisiae deletion strains, locus YLR342W, strain FKS1, active compounds read low 1.02 | S. cerevisiae deletion strains, locus YLR357W, strain rsc2, active compounds read low 1 | S. cerevisiae deletion strains, locus YLR370C, strain arc18, active compounds read low 1.02 | S. cerevisiae deletion strains, locus YLR371W, strain rom2, active compounds read low 0.991 | S. cerevisiae deletion strains, locus YLR384C, strain iki3, active compounds read low 1.02 | S. cerevisiae deletion strains, locus YLR418C, strain cdc73, active compounds read low 1.01 | S. cerevisiae deletion strains, locus YML016C, strain PPZ1, active compounds read low 1.01 | S. cerevisiae deletion strains, locus YML032C, strain rad52, active compounds read low 1 | S. cerevisiae deletion strains, locus YML120C, strain ndi1, active compounds read low 1.02 | S. cerevisiae deletion strains, locus YML124C, strain tub3, active compounds read low 0.991 | S. cerevisiae deletion strains, locus YMR058W, strain fet3, active compounds read low 1.01 | S. cerevisiae deletion strains, locus YMR078C, strain ctf18, active compounds read low 1.01 | S. cerevisiae deletion strains, locus YMR125W, strain sto1, active compounds read low 1.03 | S. cerevisiae deletion strains, locus YMR129W, active compounds read low 1.02 | S. cerevisiae deletion strains, locus YMR205C, strain PFK2, active compounds read low 1.03 | S. cerevisiae deletion strains, locus YMR223W, strain ubp8, active compounds read low 0.999 | S. cerevisiae deletion strains, locus YMR231W, strain pep5, active compounds read low 1.03 | S. cerevisiae deletion strains, locus YMR307W, strain GAS1, active compounds read low 0.993 | S. cerevisiae deletion strains, locus YNL067W, strain RPL9B, active compounds read low 1.01 | S. cerevisiae deletion strains, locus YNL071W, strain lat1, active compounds read low 1.02 | S. cerevisiae deletion strains, locus YNL128W, strain TEP1, active compounds read low 1.01 | S. cerevisiae deletion strains, locus YNL153C, strain GIM3, active compounds read low 1.02 | S. cerevisiae deletion strains, locus YNL183C, strain NPR1, active compounds read low 0.936 | S. cerevisiae deletion strains, locus YNL209W, strain ssb2, active compounds read low 1.02 | S. cerevisiae deletion strains, locus YNL233W, strain BNI4, active compounds read low 1 | S. cerevisiae deletion strains, locus YNL248C, strain rpa49, active compounds read low 1.01 | S. cerevisiae deletion strains, locus YNL250W, strain rad50, active compounds read low 1.01 | S. cerevisiae deletion strains, locus YNL271C, strain bni1, active compounds read low 0.999 | S. cerevisiae deletion strains, locus YNL298W, strain CLA4, active compounds read low 1.01 | S. cerevisiae deletion strains, locus YNL307C, strain MCK1, active compounds read low 0.997 | S. cerevisiae deletion strains, locus YNL322C, strain KRE1 (second series), active compounds read low 1.01 | S. cerevisiae deletion strains, locus YNL322C, strain KRE1, active compounds read low 1.01 | S. cerevisiae deletion strains, locus YNR049C, strain mso1, active compounds read low 1.01 | S. cerevisiae deletion strains, locus YNR052C, strain pop2, active compounds read low 1 | S. cerevisiae deletion strains, locus YOL006C, strain TOP1, active compounds read low 1.02 | S. cerevisiae deletion strains, locus YOL012C, strain htz1 0.666 | S. cerevisiae deletion strains, locus YOL147C, strain pex11, active compounds read low 0.998 | S. cerevisiae deletion strains, locus YOR001W, strain rrp6, active compounds read low 1.01 | S. cerevisiae deletion strains, locus YOR061W, strain CKA2, active compounds read low 1.01 | S. cerevisiae deletion strains, locus YOR069W, strain VPS5, active compounds read low 1.01 | S. cerevisiae deletion strains, locus YOR070C, strain gyp1, active compounds read low 1.02 | S. cerevisiae deletion strains, locus YOR080W, strain dia2, active compounds read low 1.02 | S. cerevisiae deletion strains, locus YOR083W, strain WHI5, active compounds read low 1.02 | S. cerevisiae deletion strains, locus YOR106W, strain vam3, active compounds read low 1.02 | S. cerevisiae deletion strains, locus YOR136W, strain idh2, active compounds read low 0.998 | S. cerevisiae deletion strains, locus YOR144C, strain elg1, active compounds read low 0.993 | S. cerevisiae deletion strains, locus YOR184W, strain ser1, active compounds read low 0.998 | S. cerevisiae deletion strains, locus YOR231W, strain MKK1, active compounds read low 0.985 | S. cerevisiae deletion strains, locus YOR265W, strain rbl2, active compounds read low 1.01 | S. cerevisiae deletion strains, locus YOR270C, strain vph1, active compounds read low 1.08 | S. cerevisiae deletion strains, locus YOR290C, strain snf2, active compounds read low 1 | S. cerevisiae deletion strains, locus YOR316C, strain cot1, active compounds read low 0.999 | S. cerevisiae deletion strains, locus YPL051W, strain arl3, active compounds read low 1.02 | S. cerevisiae deletion strains, locus YPL078C, strain atp4, active compounds read low 1.01 | S. cerevisiae deletion strains, locus YPL106C, strain sse1, active compounds read low 1.03 | S. cerevisiae deletion strains, locus YPL240C, strain hsp82, active compounds read low 1.02 | S. cerevisiae deletion strains, locus YPL241C, strain CIN2, active compounds read low 1.01 | S. cerevisiae deletion strains, locus YPL256C, strain CLN2, active compounds read low 0.996 | S. cerevisiae deletion strains, locus YPR119W, strain clb2, active compounds read low 0.994 | S. cerevisiae deletion strains, locus YPR141C, strain kar3, active compounds read low 0.992 | S. cerevisiae deletion strains, locus YPR163C, strain tif3, active compounds read low 0.994 | S. cerevisiae deletion strains, locus YPR167C, strain met16, active compounds read low 1.01 | S. cerevisiae deletion strains, strain wtn01, active compounds read low 0.989 | S. cerevisiae strains, strain wild type, active compounds read low 1.01
